Experimental data: PubChem BioAssay (NCI)
The panel holds about 79,000 compounds, 15% with a hit somewhere; the sample as a whole holds those more often. Calls of active or inactive are those of the source. No stated cut-off is given here; in the data, active means growth inhibition above about 70%; inactive means the rest.

What was measured:
[1] = NCI Yeast Anticancer Drug Screen. Data for the wt1 strain (AID 149);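 further: 0% = growth of vehicle-treated wt1 cultures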; settings: S. cerevisiae wt1 strain (SPY 50644) growth inhibition, stronger effect = higher value
Method in brief: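 Compounds are added to wt1 yeast cultures. Growth is then measured. Inhibition is expressed relative to vehicle-treated controls.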

[2] = NCI Yeast Anticancer Drug Screen. Data for the mgt1 strain (AID 153); settings: S. cerevisiae mgt1 mutant growth inhibition, stronger effect = higher value
Method in brief: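 In the mgt1 strain, test compounds were added and growth inhibition was determined relative to vehicle-treated controls.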

[3] = NCI Yeast Anticancer Drug Screen. Data for the rad50 strain (AID 155);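 further: 0% = growth of vehicle-only cultures of the same strain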; settings: S. cerevisiae rad50 strain growth inhibition, stronger effect = higher value
Method in brief: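 Inhibition values express reduced yeast growth in compound-treated cultures relative to vehicle-treated controls.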

[4] = NCI Yeast Anticancer Drug Screen. Data for the mec2-1 strain (AID 157); settings: S. cerevisiae mec2-1 strain, stronger effect = higher value
Method in brief: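 Each compound was tested on mec2-1 yeast, a strain altered in DNA damage repair or cell cycle control. Growth inhibition is reported relative to vehicle.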

[5] = NCI Yeast Anticancer Drug Screen. Data for the sgs1 mgt1 strain (AID 161);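 further: 0% = growth of cultures given vehicle only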; settings: S. cerevisiae sgs1 mgt1 strain, stronger effect = higher value
Method in brief: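 Genetically altered yeast, compound exposure, growth inhibition relative to vehicle.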

[6] = NCI Yeast Anticancer Drug Screen. Data for the CLN2oe strain (AID 163);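 further: 0% = growth of vehicle-only control cultures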; settings: S. cerevisiae CLN2oe strain, stronger effect = higher value
Method in brief: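 First, the altered yeast strain was treated with each compound; second, its growth was measured; finally, inhibition was derived by comparison with vehicle controls.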

[7] = NCI Yeast Anticancer Drug Screen. Data for the cln2 rad14 strain (AID 165);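 further: 0% = growth equal to vehicle treated cultures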; settings: S. cerevisiae cln2 rad14 strain, stronger effect = higher value
Method in brief: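 Test compounds were added to cln2 rad14 yeast cultures; inhibition of growth was then determined by comparison with vehicle treatment.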

[8] = NCI Yeast Anticancer Drug Screen. Data for the bub3 strain (AID 167); settings: S. cerevisiae bub3 mutant strain, stronger effect = higher value
Method in brief: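 Steps: expose the mutant yeast strain to compound; grow alongside vehicle-treated cultures; measure growth; express inhibition against the vehicle cultures.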

[9] = NCI Yeast Anticancer Drug Screen. Data for the wt2 strain (AID 169);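 further: 0% = growth of vehicle-treated yeast cultures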; settings: S. cerevisiae wt2 strain growth inhibition, stronger effect = higher value
Method in brief: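 The panel's yeast strains carry defined changes in DNA repair or cell cycle genes. Each strain is grown with compound, and growth loss is scored relative to vehicle.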

[10] = NCI Yeast Anticancer Drug Screen. Data for the mlh1 strain (AID 171);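 further: 0% = growth of vehicle-treated control cultures of the same strain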; settings: S. cerevisiae mlh1 strain growth inhibition, stronger effect = higher value
Method in brief: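 Inhibition values reflect reduced yeast growth in the presence of compound, referenced to vehicle controls, using a strain chosen for its alteration in DNA repair or cell cycle control.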

[11] = NCI Yeast Anticancer Drug Screen. Data for the sgs1 strain (AID 173);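 further: 0% = growth of vehicle-only control cultures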; settings: S. cerevisiae sgs1 mutant, stronger effect = higher value
Method in brief: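 Vehicle-treated cultures served as reference for growth inhibition of a yeast strain altered in DNA damage repair or cell cycle control after compound exposure.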

[12] = NCI Yeast Anticancer Drug Screen. Data for the mlh1 rad18 strain (AID 175); settings: S. cerevisiae mlh1 rad18 strain growth inhibition, stronger effect = higher value
Method in brief: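 Inhibition values reflect reduced growth of mutant yeast versus vehicle-treated controls following compound exposure; the mutations affect DNA damage repair.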

[13] = NCI Yeast Anticancer Drug Screen. Data for the rad18 strain (AID 177); settings: S. cerevisiae rad18 mutant growth inhibition, stronger effect = higher value
Method in brief: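 Steps: expose repair-mutant yeast to compound; measure growth; express as inhibition relative to vehicle control.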

[14] = at 5.0 µM (retest, dose inferred, filed as 0.5)
[15] = at 50.0 µM (retest, dose inferred, filed as 5.0)

Measured: growth inhibition

[O-]c1c2cc(-[n+]3c(-c4ccccc4)cc(-c4ccccc4)cc3-c3ccccc3)cc1COCCOCCOCCOCCOC2
inactive: [1]; at 1.2 µM 3% | [1]; at 3.7 µM -6% | [1]; at 11.0 µM -6% | [1]; at 33.0 µM -7% | [1]; at 100.0 µM 35% | [2]; at 1.2 µM -7% | [2]; at 3.7 µM -2% | [2]; at 11.0 µM -13% | [2]; at 33.0 µM 10% | [3]; at 1.2 µM 1% | [3]; at 3.7 µM -2% | [3]; [14] -5% | [3]; at 11.0 µM 0% | [3]; at 33.0 µM 17% | [3]; [15] 35% | [3]; at 50.0 µM 59.1% | [4]; at 1.2 µM -5% | [4]; at 3.7 µM -4% | [4]; [14] -7% | [4]; at 11.0 µM -2% | [4]; at 33.0 µM 4% | [4]; [15] 31% | [4]; at 50.0 µM 33% | [5]; [14] -11% | [5]; [15] 20% | [5]; at 50.0 µM 31.6% | [6]; at 1.2 µM -6% | [6]; at 3.7 µM 1% | [6]; at 11.0 µM -3% | [6]; at 33.0 µM -6% | [7]; [14] -31% | [7]; [15] 12% | [7]; at 50.0 µM 17.1% | [8]; at 1.2 µM -4% | [8]; at 3.7 µM -6% | [8]; [14] -19% | [8]; at 11.0 µM -4% | [8]; at 33.0 µM -8% | [8]; [15] 10% | [8]; at 50.0 µM 21.7% | [8]; at 100.0 µM 30% | [9]; at 1.2 µM -2% | [9]; at 3.7 µM -3% | [9]; at 11.0 µM -2% | [9]; at 33.0 µM 18% | [10]; at 1.2 µM -1% | [10]; at 3.7 µM -1% | [10]; at 11.0 µM -2% | [10]; at 33.0 µM 12% | [11]; at 1.2 µM -4% | [11]; at 3.7 µM -2% | [11]; at 11.0 µM -1% | [11]; at 33.0 µM 18% | [12]; [14] 0% | [13]; at 1.2 µM -1% | [13]; at 3.7 µM -3% | [13]; at 11.0 µM -3% | [13]; at 33.0 µM 6%
active: [2]; at 100.0 µM 82% | [3]; at 100.0 µM 80% | [4]; at 100.0 µM 77% | [6]; at 100.0 µM 77% | [9]; at 100.0 µM 82% | [10]; at 100.0 µM 87% | [11]; at 100.0 µM 71% | [12]; [15] 70% | [12]; at 50.0 µM 72.2% | [13]; at 100.0 µM 74%
